High-throughput results: PubChem BioAssay, National Center for Advancing Translational Sciences (NCATS)
TRPV1 ag – agonists of human vanilloid receptor 1 (TRPV1); activation, % at 8.33 µM; AID 540275; TRPV1-expressing cells, Fluo-8 calcium influx, agonist mode; Q8NER1; hit rate 0.19% among 320,000; in the data active = activation above about 80%; inconclusive = between about 30% and that limit; also: 0% is about no effect
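TRPV1-expressing cells were cultured overnight at 35.5C and loaded with Fluo-8 calcium dye for 40 to 90 min at room temperature. After a 10 s baseline, compound was added and calcium influx was read kinetically for 3 min (ex 480/em 520 nm).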
FUS yeast rescue – rescues growth of FUS-expressing yeast; S. cerevisiae FUS-expressing, growth rescue, OD600, 24 h; Potency, µM (top dose mostly 76.6 µM), actives largely listed as activators; hit rate 0.24% among 390,000;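 also: potency is read from the fitted curve at half-maximal effect; plate controls were DMSO vehicle for no effect and reference control for full effect; nearly all actives have a fitted effect of over 55% in size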
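Toxicity suppression screen in FUS-yeast. Cells induced with 2% galactose, starting OD 0.005, treated 24hr at 30C with compounds at multiple final concentrations; growth by OD600.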
Giardia kill – Giardia lamblia killing; Giardia lamblia trophozoite viability; activity change, % at 7.66 µM, hits read low; AID 540267; hit rate 0.15% among 340,000; in the data active = activity change below about -80%; inconclusive = between about -30% and that limit;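 also: parasites exposed to compound for two days anaerobically before the ATP read; % is scaled to controls: 0 for no effect and ±100 for the full control effect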
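Each well holds 100 Giardia trophozoites and compound. After two days (48 hrs) at 37 deg C in anaerobic conditions, ATP is quantified by luminescence.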
ELG1 repair inh – inhibitors of ELG1-dependent DNA repair in HEK293T cells | hit rate 2.3% among 330,000 | AID 504467 | Potency, µM (series often up to 46.1 µM), inactives show at the top dose activity change, negative = inhibition, most hits filed as inhibitors | HEK293T ELG1-luciferase reporter, luminescence, 16 h; DNA damage induced by 5-fluorouridine; also: potency is read from the fitted curve at half-maximal effect; % is scaled to controls: 0 for no effect and ±100 for the full control effect; nearly all actives have a fitted effect of over 55% in size
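Reporter activity after DNA damage by 5-fluorouridine is monitored. Compound-treated cells incubate 16 hr at 37 °C, then ONE-Glo is added for 30 min before luminescence reading.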
TRPV1 PAM – human TRPV1 potentiation; Q8NER1; TRPV1-expressing cells, Fluo-8 calcium influx, capsaicin EC20 potentiation; potentiation, % at 8.33 µM; hit rate 0.02% among 320,000; AID 540277; in the data active = potentiation above about 80%; inconclusive = between about 30% and that limit; also: 0% is about no effect
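Fluo-8 calcium influx in TRPV1-expressing cells, kinetic read (ex 480/em 520 nm). Compound added and read 3 min for agonist activity, followed by capsaicin at EC20 final and 2 min further read for enhancement.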
Active calls of the source: *; i = inactive; ? = inconclusive; . = no result given. Most compounds without a hit are left out; they make up all but 2.3% or so of the library. Unless noted, calls follow the shape of the dose curve; as a rule, active = well fitted curve in the direction sought with a large enough effect; inconclusive = small, poorly fitted or top-dose-only effect, or another doubt; inactive = no such curve, though single readings can be large; an effect the other way counts as inactive or inconclusive.

SMILES	TRPV1 ag	FUS yeast rescue	Giardia kill	ELG1 repair inh	TRPV1 PAM
CCOC(=O)C1=C(C)N=c2s/c(=C/c3cccc([N+](=O)[O-])c3O)c(=O)n2C1c1ccc(OC)cc1OC (configuration not stated)	-6	i	-80*	-4%	6
COc1ccc(CN(C)C(=O)COC(=O)c2cc([N+](=O)[O-])ccc2N2CCCC2)c(OC)c1OC	.	?	12	15µM*	.
COc1ccc(C(=O)Nc2ccc(C3=NNC(=O)CC3C)cc2NC(=O)c2ccc(OC)cc2)cc1 (configuration not stated)	84*	i	-13	16µM*	-3
CCN(C(=O)Cc1cccs1)c1nnc(-c2cc(OC)c(OC)c(OC)c2)s1	19	i	-6	2.9µM*	-9
COC(=O)C1=C(C(=O)OC)[C@]2([C@@H]3CC=CCN[C@@H](Cc4ccccc4)C(=O)N3Cc3ccccc3)C=C[C@H]1O2	.	i	-16	.	.
CCN(CC)c1ccc2cc(-c3nnc(-c4ccccc4)o3)c(=O)oc2c1	101*	i	-4	?	1
CC(=O)c1c(C)[nH]c(C(=O)OCC(=O)Nc2cc(S(=O)(=O)N3CCCC3)ccc2Cl)c1C	-1	.	-4	16µM*	3
COc1ccc(-c2cc3nc(-c4ccccc4)cc(N4CCC5(CC4)OCCO5)n3n2)cc1	0	?	-2	21µM*	-10
O=C(NCC[C@@H]1CC[C@@H](NS(=O)(=O)Cc2ccccc2)[C@@H](CO)O1)C1CC1	.	i	.	.	.
COc1ccc(CCNC(=O)COc2ncnc3cc([N+](=O)[O-])ccc23)cc1	-1	i	-11	-17%	4
O=C(Nc1nc2ccc(S(=O)(=O)N3CCCC3)cc2s1)c1cccc(F)c1	.	i	.	.	.
COc1cc(-c2cc(C(=O)Nc3c(Cl)cc(Cl)cc3Cl)c3ccccc3n2)cc(OC)c1OC	7	i	7	5.2µM*	17
CC1CCCN(C(=O)c2ccc([N+](=O)[O-])o2)C1 (configuration not stated)	2	i	-84*	-9%	3
COc1ccc2[nH]cc(CCN=C(NC(=O)c3ccccc3F)Nc3nc(C)cc(C)n3)c2c1	.	i	.	.	.
COc1ccc(S(=O)(=O)c2nnn(-c3ccc(C(C)C)cc3)c2C)cc1	.	i	.	.	.
COc1cc(Cl)c(C)cc1NC(=O)Cn1c(C)c2cnn(-c3ccccc3)c(=O)c2c1C	.	i	.	.	.
O=C(N/N=C/c1ccc([N+](=O)[O-])o1)c1ccc2c(c1)OCO2	?	i	-91*	-4%	-15
CC(c1ccccc1)N(CCC(c1ccccc1)C1CCOC(C)(C)C1)C(=O)c1ccco1 (configuration not stated)	?	.	-7	23µM*	-25
Brc1ccc(-c2csc(N3CCNCC3)n2)cc1	.	i	.	.	.
NC(=O)C1CCN(c2nc(-c3ccc4c(c3)OCCCO4)cs2)CC1	.	25µM*	.	.	.
CC(C)NC(=O)c1cc2c(Cl)nc3ccccc3c2s1	.	i	.	.	.
c1ccc(Nc2nc(N3CCOCC3)nc(N3CCOCC3)n2)cc1	5	i	-4	?	4
O=C(/C=C/c1ccc([N+](=O)[O-])cc1)Nc1cccc(S(=O)(=O)NC2=NCCCCC2)c1	.	.	4	15µM*	.
COc1ccc(COc2cc(-c3cccc(OC)c3)nc3ccc(NC(=O)c4cccnc4)cc23)cc1	0	i	-24	2.9µM*	2
O=C(CSc1ncc(-c2ccccc2)[nH]1)Nc1cccc(O)c1	-2	i	6	16µM*	12
SMILES	TRPV1 ag	FUS yeast rescue	Giardia kill	ELG1 repair inh	TRPV1 PAM
CCN(C(=O)COC(=O)c1c(C)nn(-c2ccccc2)c1C)C1CCS(=O)(=O)C1 (configuration not stated)	-6	i	-9	?	0
Cc1cc(C)cc(NC(=O)C2CCN(S(=O)(=O)c3ccc4c(c3)NC(=O)C(C)S4)CC2)c1 (configuration not stated)	-2	?	10	?	17
O=C(/C=C/c1ccc(Cl)cc1)Nc1cc(S(=O)(=O)N2CCOCC2)ccc1N1CCOCC1	.	i	30	26µM*	.
Cc1ccc(C)c(Cn2c(=O)n(-c3ccc(Cl)cc3)c(=O)c3c4c(sc32)CCC4)c1	.	i	.	.	.
CCCOC(=O)c1ccc(Oc2cn[nH]c2-c2ccc(OCC(=O)NN)cc2O)cc1	11	i	-9	18µM*	5
O=C(CC(c1ccccc1)c1ccccc1)Nc1ccc(Cl)cn1	?	i	4	12µM*	-19
CC(=O)c1cccc(N2C(=O)CN(S(C)(=O)=O)CC2(C)C(=O)NC2CCCC2)c1 (configuration not stated)	.	i	.	.	.
COc1cccc(-n2c(SCC(=O)Nc3sc4c(c3C(N)=O)CCC4)nc3ccccc3c2=O)c1	-3	i	-12	6.5µM*	22
CCCCC(=O)Nc1ccc2nc(SCC(=O)N3CCOCC3)sc2c1	.	i	.	.	.
CCOc1ccc(C(=O)NCCc2sc3nc(-c4ccc(Cl)cc4)nn3c2C)cc1OCC	.	i	.	.	.
